Source: PubChem BioAssay (Johns Hopkins Ion Channel Center)
Compounds with a hit are over-represented: about 1.6% of the library has one in this group of screens.
KCNQ2 block: KCNQ2 (rat) channel inhibition | O88943 | CHO-K1 KCNQ2, FluxOR thallium flux, 20 min; stronger effect = lower value | B-score at 10 µM | 310,000 tested, 1.1% active;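 active means fluorescence ratio B-score at most minus 3 library SDs, with starting brightness B-score within 2 library SDs, cut at about -5.5 in these data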
KCNQ2 enhance: potentiators of rat KCNQ2 potassium channel; CHO-K1 KCNQ2, FluxOR thallium flux fluorescence; stronger effect = higher value; B-score at 10 µM; 310,000 tested, 0.54% active; O88943;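 active means fluorescence ratio B-score at least 3 SD of library B-scores, with initial fluorescence B-score within 3 of them, cut at about 5.3 in these data; same plate scores as AID 2156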;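 further: B-score of peak minus minimum over baseline fluorescence ratio after K+ and Tl+ stimulus; positive B-score means potentiation of KCNQ2 with more thallium influx and brighter signal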
KCNQ2 block conf: rat KCNQ2 channel inhibition, confirmatory screen | shares compounds with KCNQ2 block | KCNQ2-expressing cells, thallium flux; stronger effect = lower value | activity change, negative = inhibition, % at 10 µM | 1,000 tested, 57% active;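 further: 0% = vehicle wells and values are ratio percent relative to vehicle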
KCNQ1 spec: human KCNQ1 activity in KCNQ2 inhibitor specificity screen. shares compounds with KCNQ2 block. activity change, negative = inhibition, % at 10 µM. KCNQ1-expressing cells, FluxOR thallium flux fluorescence; stronger effect = lower value. 1,000 tested, 15% active;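 active means activity change at least 3 SD of negative controls below their mean in both duplicate wells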;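 further: CHO cells stably transfected with KCNQ1 and depolarized by potassium stimulus; peak minus minimum fluorescence over baseline after thallium addition; 0% = vehicle negative control and -100% = blank without thallium stimulus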
CHO Tl ctr: activity in parental CHO cells lacking KCNQ2 | shares compounds with KCNQ2 block | thallium flux counter-screen; stronger effect = lower value | activity change, % at 10 µM | 1,000 tested, 14% active;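 further: 0% = vehicle negative controls with stimulus buffer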
KCNQ2 inh confirm: blocks rat KCNQ2 current in automated patch clamp; shares compounds with KCNQ2 block; KCNQ2-expressing cells; calls only at 10 µM; 550 tested, 49% active
An asterisk follows results filed as active. Unless noted, how the calls were made is not given here.

Screening O=C(O)CCCC(=O)Nc1ccccc1Oc1ccccc1 returned KCNQ2 block inactive.
`O=C(CSCc1ccc(F)cc1)NCc1ccc2c(c1)OCO2` gave KCNQ2 block inactive.
COCCOCCn1c(/C=C/c2ccccc2)nc2ccccc21 was read as KCNQ2 block inactive.
For COc1cccc(CN(C)C(=O)c2cc(-c3ccc(F)cc3)nc3ccccc23)c1 the results were KCNQ2 block inactive.
COc1ccc(-c2cc(C(=O)N3CC(C)CC(C)C3)c3ccccc3n2)cc1 (configuration not stated) was read as KCNQ2 block -8.7*, KCNQ2 enhance -8.7, KCNQ2 block conf -35%*, KCNQ1 spec inactive, CHO Tl ctr inactive and KCNQ2 inh confirm active.
For COc1cccc(NC(=O)COC(=O)CNS(=O)(=O)c2c(F)cccc2F)c1 the results were KCNQ2 block inactive and KCNQ2 enhance 1.1.
For OCCC1CN(CC(c2ccccc2)c2ccccc2)CCN1C1CCCC1 (configuration not stated) the results were KCNQ2 block inactive.
O=C(O)c1cnc(-c2ccccc2)nc1Oc1ccccc1 was read as KCNQ2 block inactive.
COc1ccc(CCNCC(O)Cn2c3ccccc3c3ccccc32)cc1OC (configuration not stated) was read as KCNQ2 block -7*, KCNQ2 enhance -7, KCNQ2 block conf -24%*, KCNQ1 spec inactive, CHO Tl ctr inactive and KCNQ2 inh confirm inactive.
Screening Cc1cc(-c2ccc(C(C)C)c(S(=O)(=O)N3CCC(C)CC3)c2)on1 returned KCNQ2 block -8.4*, KCNQ2 enhance -8.4, KCNQ2 block conf -16%*, KCNQ1 spec inactive, CHO Tl ctr inactive and KCNQ2 inh confirm inactive.
CCCCn1c(-c2csc3ccccc23)n[nH]c1=S was read as KCNQ2 block inactive and KCNQ2 enhance 0.12.
For CCn1cnc2cc(NCc3nc4ccccc4n3C)ccc21 the results were KCNQ2 block inactive.
`Cc1cc(Cl)ccc1NC(=S)N1CCN(Cc2ccc3c(c2)OCO3)CC1` gave KCNQ2 block inactive.
For COc1ccccc1CNC(=O)C1CCN(Cc2nc(-c3cccc(Cl)c3)oc2C)CC1 the results were KCNQ2 block -7.8*, KCNQ2 enhance -7.8, KCNQ2 block conf inactive, KCNQ1 spec inactive and CHO Tl ctr inactive.
`C/C(=C\C(=O)c1ccc(Br)cc1)NCc1ccc2c(c1)OCO2` gave KCNQ2 block -6.9*, KCNQ2 enhance -6.9, KCNQ2 block conf -17%*, KCNQ1 spec inactive, CHO Tl ctr inactive and KCNQ2 inh confirm inactive.
Cc1ccc(C(C)C)c(OCCNC(=S)Nc2cccc3ccccc23)c1 was read as KCNQ2 block -6.7*, KCNQ2 enhance -6.7, KCNQ2 block conf inactive, KCNQ1 spec inactive and CHO Tl ctr inactive.
`COc1ccc(O)c(CN2CCC(n3nccc3NC(=O)c3ccccc3Cl)CC2)c1` gave KCNQ2 block inactive and KCNQ2 enhance 1.2.
`CCN(CC)C(=O)C1CCC(CNS(=O)(=O)c2cccc3nsnc23)CC1` (configuration not stated) gave KCNQ2 block inactive and KCNQ2 enhance 0.08.
CC(=O)Nc1sc2c(c1C(c1ccccn1)N1CCCC1)CCCC2 (configuration not stated) was read as KCNQ2 block inactive and KCNQ2 enhance 1.
COC(=O)/C(=C\C(=O)c1ccccc1)Nc1cccc(C(F)(F)F)c1 was read as KCNQ2 block -7.8*, KCNQ2 enhance -7.8, KCNQ2 block conf inactive, KCNQ1 spec inactive and CHO Tl ctr inactive.
`COc1cccc(N2CCN(C(=O)c3cc4ccc(OC)cc4[nH]3)CC2)c1` gave KCNQ2 block inactive and KCNQ2 enhance 1.2.
Screening Cc1ccc(C(=O)CSc2nnc(COc3ccc(C#N)cc3)n2-c2ccccc2)cc1 returned KCNQ2 block inactive and KCNQ2 enhance 0.91.
For O=C(CN1CCN(S(=O)(=O)c2ccccc2)CC1)Nc1ccc([N+](=O)[O-])cc1 the results were KCNQ2 block inactive.
O=C(CCN1C(=O)C2CCCCC2C1=O)N1CCN(S(=O)(=O)c2c(F)cccc2F)CC1 (configuration not stated) was read as KCNQ2 block inactive and KCNQ2 enhance 0.86.
Screening Cc1ccc(CNC(=O)CN(C(=O)C2(C)CC(=O)N=C3C=CC=CN32)c2ccc(F)cc2)cc1 (configuration not stated) returned KCNQ2 block inactive and KCNQ2 enhance 1.8.
Screening Nc1ccc(C(=O)N/N=C2\CCCc3c2[nH]c2ccccc32)cc1 returned KCNQ2 block inactive and KCNQ2 enhance 0.77.
`CCCN(CC(=O)Nc1ccccc1OC)C(=O)c1cc(-c2cccs2)nn1-c1ccccc1` gave KCNQ2 block -9.3*, KCNQ2 enhance -9.3, KCNQ2 block conf -32%*, KCNQ1 spec inactive, CHO Tl ctr inactive and KCNQ2 inh confirm active.
For Cc1ccc(OCC(=O)N2CCc3ccccc3C2)c(C)c1 the results were KCNQ2 block -7.8*, KCNQ2 enhance -7.8, KCNQ2 block conf -30%*, KCNQ1 spec inactive, CHO Tl ctr inactive and KCNQ2 inh confirm active.
C/C(=N\OCC(=O)NC12CC3CC(CC(C3)C1)C2)c1cc2ccccc2o1 was read as KCNQ2 block -6.8*, KCNQ2 enhance -6.8, KCNQ2 block conf -38%*, KCNQ1 spec -37%*, CHO Tl ctr -27%* and KCNQ2 inh confirm inactive.
CN1C(=O)CSC1=S was read as KCNQ2 block inactive.
`O=C(CN1C(=O)C(c2ccccc2)Oc2cccnc21)NCc1ccccc1F` (configuration not stated) gave KCNQ2 block -6.8*, KCNQ2 enhance -6.8, KCNQ2 block conf -22%*, KCNQ1 spec inactive, CHO Tl ctr inactive and KCNQ2 inh confirm active.
Screening CCN(CC(=O)Nc1ccccc1OC)C(=O)c1ccc(NS(=O)(=O)c2ccc(C(C)=O)cc2)cc1 returned KCNQ2 block inactive.
`CC1CCN(C(=O)Cn2c(=O)n(Cc3ccc4c(c3)OCO4)c(=O)c3ccccc32)CC1` gave KCNQ2 block -7.2*, KCNQ2 enhance -7.2, KCNQ2 block conf -31%*, KCNQ1 spec inactive, CHO Tl ctr inactive and KCNQ2 inh confirm active.
